Data from PubChem BioAssay (Tox21).
Inconclusive results are not listed. The source made the active and inactive calls. Calls follow the shape of the dose curve; as a rule, active = well fitted inhibition curve with a large enough effect in the repeat runs; inconclusive = weak or mixed curves; inactive = no such curve, though single readings can be large or run the other way.
% is scaled to controls: 0 for no effect and ±100 for the full control effect; potency is read from the fitted curve at half-maximal effect.

What follows are compounds tested against Cytochrome P450 2C9 (Homo sapiens) (UniProt P11712) (assay: Cytochrome P450 Family 2 Subfamily C Member 9 (CYP2C9) small molecule antagonists: luciferase reporter qHTS assay (AID 1671198; also: nearly all actives have a fitted effect of over 50% in size)). Conditions: P450-Glo CYP2C9 enzyme assay, luciferin luminescence; series mostly up to 115 µM.
Chain of Cytochrome P450 2C9 (Homo sapiens) (P11712 whole entry, looked up): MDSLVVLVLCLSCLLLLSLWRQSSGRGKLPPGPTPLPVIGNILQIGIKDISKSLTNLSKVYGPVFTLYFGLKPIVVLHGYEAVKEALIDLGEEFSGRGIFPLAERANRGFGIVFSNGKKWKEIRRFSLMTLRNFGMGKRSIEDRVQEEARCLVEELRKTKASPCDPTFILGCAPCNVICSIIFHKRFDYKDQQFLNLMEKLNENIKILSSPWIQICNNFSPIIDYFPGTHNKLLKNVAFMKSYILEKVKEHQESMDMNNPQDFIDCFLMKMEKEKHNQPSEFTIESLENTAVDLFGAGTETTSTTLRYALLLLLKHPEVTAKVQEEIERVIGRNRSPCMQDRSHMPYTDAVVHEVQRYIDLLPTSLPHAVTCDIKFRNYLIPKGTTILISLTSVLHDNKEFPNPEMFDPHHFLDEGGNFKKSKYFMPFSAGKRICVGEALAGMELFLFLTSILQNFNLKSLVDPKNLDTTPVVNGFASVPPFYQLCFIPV
Excerpt: U.S. Tox21 Program National Center for Advancing Translational Sciences [NCATS] U.S. Environmental Protection Agency [EPA] National Institutes of Environmental Health Sciences [NIEHS] National Toxicology Program [NTP] U.S. Food and Drug Administration [FDA] Tox21 Assay Overview: Cytochrome P450 (CYP) enzymes are membrane-bound hemeproteins that play a key role in metabolism of drugs and xenobiotics. Evaluation of the effect of chemicals on CYP isozymes is useful to minimize the adverse drug reactions and toxicities in drug development process. Tox21 chemicals were tested for their effect on CYP enzyme activities by using P450-Glo (TM) screening systems (Promega Corporation, Madison, WI). These systems provide a luminescent method containing proluciferin substrates and are converted to luciferin products by CYP isozymes. The luciferin products formed are detected with a luciferin detection reagent, and the amount of light produced is proportional to CYP activity. P450-Glo (TM) CYP2C9 screening system (Catalog. No. V9790) was used to detect the compounds that interfere in CYP2C9 activity.
Tox21 Assay Protocol Summary: Two ul of enzyme-substrate mix was dispensed into medium binding white/solid 1536-well plates (Greiner Bio-One North America Inc., Monroe, NC) using a BioRaptr Flying Reagent Dispenser (FRD, Beckman Coulter, Brea, CA). […] The assay plates were incubated at room temperature for 10 min. Then 2 ul of NADPH regeneration solution was added to each well of the assay plates using an FRD and incubated at 37C for 1 h. The reaction was stopped by adding 4 ul of detection reagent using an FRD and after 20 min incubation at room temperature the luminescence signal was measured using a ViewLux plate reader (Perkin Elmer, Shelton, CT). Data were expressed as relative luminescence units.
`O=C(Nc1ccc(S(=O)(=O)N2CCOCC2)cc1)c1cc(Cl)ccc1NS(=O)(=O)c1ccc(Cl)s1` was tested, and the Potency was 0.0436 µM (active).
For `CC[N+](C)(CC)CCOC(=O)C(O)(c1ccccc1)C1CCCCC1` (stereo not given), the Potency was “inactive”.
For `COc1ccc(C(=O)Nc2nc3ccccc3c(NCc3ccccc3)c2C#N)cc1`, the Potency was 2 µM (active).
In the case of `COC(C)(C)CCO`, the Potency was “inactive”.
In the case of `CCCCCC[C@@H](O)C/C=C\CCCCCCCC(=O)OC`, the Potency was 12.7 µM (active).
For `CCOC(=O)COC(=O)c1cc(Oc2ccc(C(F)(F)F)cc2Cl)ccc1[N+](=O)[O-]`, the Potency was 6.33 µM (active).
In the case of `CC1=CC[C@H](C(C)C)C=C1`, the Potency was 39.9 µM (active).
`Cc1cccc(C)c1OCC(=O)N[C@@H](Cc1ccccc1)[C@@H](O)C[C@H](Cc1ccccc1)NC(=O)[C@H](C(C)C)N1CCCNC1=O` was tested, and the Potency was 13.8 µM (active).
In the case of `CC(CSC(=O)c1ccccc1)C(=O)N1C[C@@H](Sc2ccccc2)C[C@H]1C(=O)O` (stereo not given in full), the activity change, negative = inhibition was -9.74% [at 23.6 µM] (inactive).
In the case of `CCCCCCCCCCCc1ccccc1`, the Potency was “inactive”.
With `Nc1cc(C(=O)O)c(O)c(S(=O)(=O)O)c1` the Potency was “inactive”.
With `Cc1cc(C(=O)O)ccc1[N+](=O)[O-]` the Potency was “inactive”.
In the case of `C[C@@H]1C[C@H]2[C@@H]3CCC4=CC(=O)C=C[C@]4(C)[C@@]3(F)[C@@H](O)C[C@]2(C)[C@@]1(O)C(=O)COC(=O)c1ccncc1`, the Potency was 7.76 µM (active).
For `CCC(=O)O[C@]1(C(=O)CCl)[C@@H](C)C[C@H]2[C@@H]3CCC4=CC(=O)C=C[C@]4(C)[C@@]3(F)[C@@H](O)C[C@@]21C`, the Potency was 30.9 µM (active).
For `CC(=O)c1cccc([N+](=O)[O-])c1`, the Potency was “inactive”.
For `OC(CN1CCC(Cc2ccc(F)cc2)CC1)c1ccc(Cl)cc1` (stereo not given), the Potency was “inactive”.
`NCC(=O)CCC(=O)O` was tested, and the Potency was “inactive”.
With `C=CCOc1ccccc1OCC(O)CNC(C)C` (stereo not given) the Potency was “inactive”.
In the case of `CCCCC(CC)COC(=O)COc1ccc(Cl)cc1Cl` (stereo not given), the Potency was 32.2 µM (active).
For `COc1ccnc(CS(=O)c2nc3ccc(OC(F)F)cc3[nH]2)c1OC` (stereo not given), the Potency was 34.7 µM (active).
`O=[N+]([O-])c1ccc2[nH]ncc2c1` was tested, and the Potency was “inactive”.
With `CNCCCCOc1ccccc1Cc1ccccc1` the Potency was “inactive”.
In the case of `C=CC1CC2C=CC1C2` (stereo not given), the Potency was “inactive”.
In the case of `CCOC(=O)C(O)c1ccccc1` (stereo not given), the Potency was “inactive”.
With `Cc1ccc(N=Nc2c(O)c(C(=O)O)cc3ccccc23)c(S(=O)(=O)O)c1` the Potency was 34.5 µM (active).
For `CCc1cc(C2=C(C(=O)O)N(c3ccccc3C(F)(F)F)S(=O)(=O)c3ccccc32)cc2c1OCO2`, the Potency was 11.1 µM (active).
For `CC(C)(C)Cl`, the Potency was “inactive”.
For `CN(C)CCN(Cc1ccsc1)c1ccccn1`, the Potency was “inactive”.
With `CC(=O)OC[C@H]1O[C@@H](n2ncc(=O)[nH]c2=O)[C@H](OC(C)=O)[C@@H]1OC(C)=O` the Potency was “inactive”.
With `c1ccc(C(O[C@H]2CCCN(CCc3ccc4c(c3)OCO4)C2)c2ccccc2)cc1` the Potency was 15.5 µM (active).
For `O=C1c2ccccc2S(=O)(=O)N1CCCCN1CCN(c2ncccn2)CC1`, the Potency was 15.5 µM (active).
With `CC[N+]1(CC)CCC(=C(c2ccccc2)c2ccccc2)C1C` (stereo not given) the Potency was “inactive”.
For `O=C(O)CC(=O)C(=O)O`, the Potency was “inactive”.
With `CC(C)Cc1ccc(C(C)C(=O)OCc2ccccn2)cc1` (stereo not given) the Potency was 7.76 µM (active).
In the case of `CCn1cc(C(=O)O)c(=O)c2cnc(N3CCNCC3)nc21`, the Potency was “inactive”.
With `C/C=C(/C(=C/C)c1ccc(OC(C)=O)cc1)c1ccc(OC(C)=O)cc1` the Potency was 7.76 µM (active).
In the case of `CCCCC/C=C\C/C=C\CCCCCCCC(=O)NC(C)c1ccccc1` (stereo not given), the Potency was 2.45 µM (active).
`COC(=O)c1ccc(I)cc1S(=O)(=O)NC(=O)Nc1nc(C)nc(OC)n1` was tested, and the Potency was 34.1 µM (active).
In the case of `Cc1oc2c(NC(=O)c3c(Cl)cccc3Cl)cccc2c1C(C)(C)O`, the Potency was 1.59 µM (active).
With `NC(N)=NCCC[C@H](N)C(=O)O` the activity change, negative = inhibition was 10.6% [at 10.5 µM] (inactive).
